Screens: PubChem, several laboratories
TROY NFkB inh – blocks TROY-dependent signaling in reporter cells; Q293 LMP1-TROYcd NF-kB luciferase reporter, 4 h; inhibition, % at 10 µM; actives 0.98% (n = 360,000);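 active = compounds whose plate-normalised and pattern-corrected inhibition of the luciferase reporter signal at the single screening dose is 50% or more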
Shn3 inh set2 – Schnurri-3 reporter inhibition in Clone20 osteoblasts. Clone20 osteoblast Shn3 3'UTR firefly luciferase, 24 h. inhibition, % at 12.5 µM. actives 0.52% (n = 360,000);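 active = mean inhibition of at least 75% with every replicate also reaching 75%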;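 note: 0% = median of neutral control wells and 100% = pilot-screen positive control compound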
LMP1 NFkB inh – Epstein-Barr LMP1 NF-kappaB reporter inhibition; LMP1-induced NF-kappaB luciferase reporter cells, luminescence; actives 0.69% (n = 350,000); inhibition, % at 12.5 µM; in the data active = inhibition above about 41%;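 note: 0% = neutral control wells and 100% = reference inhibitor control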
TWEAK Fn14 block – blocks TWEAK-Fn14 interaction in a reporter cell assay. TWEAK-stimulated Fn14 reporter cells, luciferase luminescence, 8 h. inhibition, % at 10 µM. actives 2% (n = 360,000). AID 1159606; in the data active = inhibition above about 50%
MITF TRPM1 inh – MITF TRPM1 promoter inhibition in SK-MEL-5 cells. SK-MEL-5 TRPM1 promoter luciferase, 24 h. actives 0.83% (n = 330,000). inhibition, % at 12.5 µM;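 active = mean inhibition across replicates of 60% or more, whatever share of single replicates reaches that level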
Peg3 promoter – Peg3 promoter activity inhibition; HeLa PEG-Prom luciferase reporter, luminescence, overnight; inhibition, % at 20 µM; actives 1.7% (n = 360,000); AID 588405;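 active = inhibition of at least 50% at 20 µM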
An asterisk follows results filed as active; . = no result given. An excerpt weighted towards active compounds, which were near 4.1% of everything screened.

SMILES	TROY NFkB inh	Shn3 inh set2	LMP1 NFkB inh	TWEAK Fn14 block	MITF TRPM1 inh	Peg3 promoter
Cc1cccc(C)c1-n1nnnc1C(C1CC1)N1CCC2(CC1)C(=O)NCN2c1ccccc1 (configuration not stated)	75*	-17	.	37	.	30
NCCc1ccc(OCc2ccccc2)c(OCc2ccccc2)c1	-33	5	-2	-1	98*	107*
C[C@]12CCC(=O)C[C@H]1CC[C@@H]1[C@@H]2CC[C@]2(C)C(=O)CC[C@@H]12	-7	19	2	-4	-9	-10
Cc1cc(C(=O)CS(=O)(=O)c2ccccc2)cc(C)c1OC(=O)N(C)C	60*	-37	-15	30	-44	-185
C[C@]12CCC3C(CC[C@H]4C[C@H](O)CC[C@]34C)C1C[C@@H](CCCCl)[C@@H]2O (some centres not stated)	6	7	.	-9	.	-14
O=c1[nH]c(O)c(C=Nc2ccccc2Oc2ccccc2)c(=O)[nH]1	-36	-11	4	-27	5	15
COc1ccc(-n2nnnc2C(c2cccc3ccccc23)N2CCC3(CC2)C(=O)NCN3c2ccccc2)cc1 (configuration not stated)	10	5	.	53*	.	15
COc1ccc(C(O)(c2ccccc2)c2ccncc2)cc1 (configuration not stated)	3	-2	-12	-12	4	18
O=c1[nH]c(O)c(N=Nc2ccc3c(c2)OCCO3)c(=O)[nH]1	88*	37	36	91*	52	-32
Nc1ccc2ccc3cccc[n+]3c2c1	2	-21	-10	2	-10	20
CC1CN=C(Nc2cccc3ccccc23)S1 (configuration not stated)	53*	-12	-14	44	-15	-52
CCC(C)C1NC(=O)C(C(C)=O)=C1O (configuration not stated)	2	1	0	0	-3	7
Cc1ccc(CN2C3CCCC2CC(NC(=S)NCc2ccccc2)C3)cc1 (configuration not stated)	11	16	-1	-3	-15	0
Clc1cccc(N2Cc3cc(-c4ccccc4)ccc3-n3nncc3C2)c1	-14	51	.	50	.	101*
O=c1[nH]c2ccccc2n1C1CCN(C(CCc2ccccc2)c2nnnn2C2CCCC2)CC1 (configuration not stated)	53*	48	.	51*	.	87*
O=c1[nH]c2ccccc2n1C1CCN(C(c2cccc3ccccc23)c2nnnn2Cc2ccccc2)CC1 (configuration not stated)	36	6	.	53*	.	81*
C[C@]12CC[C@H]3[C@@H](CCC4=CC(=O)CC[C@@]43C)[C@@H]1CC[C@@H]2O	9	4	6	-27	24	46
c1ccc(-c2[nH]c(-c3ccccc3)[n+](CC3CO3)c2-c2ccccc2)cc1 (configuration not stated)	41	-22	3	80*	15	30
CCCCCCCCCCCCCCCC[N+](C)(C)C	25	94*	16	-20	25	95*
O=C(Cc1ccccc1)OCC(=O)N1CCN(S(=O)(=O)c2ccc(Cl)cc2)CC1	-4	14	-1	7	-1	-20
COc1ccc(-c2ccc3c(c2)CN(c2cccc(Cl)c2)Cc2cnnn2-3)cc1	-29	-28	.	25	.	-32
COc1ccc(-c2cc(=Nc3cccc(C(=O)O)c3)c3cc(C)ccc3o2)cc1	21	10	-5	58*	-71	-329
O=c1[nH]c(=S)n(-c2ccccc2Cl)c(O)c1C=NCCN1CCNCC1	0	-4	-2	21	14	14
CN1CCN(Cc2ccc3ccccc3c2)CC1	14	4	3	-3	11	-3
Cc1ccc(CN2C(=O)NC(=O)C3(Cc4c(nc5ccccn5c4=O)N4CCCCCC43)C2=O)cc1 (configuration not stated)	87*	-5	4	30	20	9
SMILES	TROY NFkB inh	Shn3 inh set2	LMP1 NFkB inh	TWEAK Fn14 block	MITF TRPM1 inh	Peg3 promoter
COC(=O)C1=C(C(=O)OC)C2OC1c1cc3ccccc3cc12	-11	95*	36	13	112*	95*
O=c1oc2ccccc2c(O)c1[C@H]1c2ccc(O)cc2Oc2c1c(=O)oc1ccccc21	65*	-29	1	43	-1	11
Cc1cccc(CN2CCN(c3ccc(Cl)cc3)CC2)c1	15	13	0	10	-13	11
COc1ccc(S(=O)(=O)N2CC3CC(C2)c2cccc(=O)n2C3)cc1 (configuration not stated)	-7	-3	-6	-1	-1	11
O=C(NCCN1CCOCC1)c1ccc(Cl)nc1Cl	7	4	-1	-14	4	7
COc1ccc2c(c1)/C(=C/c1cnc[nH]1)C(=O)N2	21	-10	88*	11	35	100*
O=[N+]([O-])c1ccc(CNCCc2ccccc2)cc1	-17	12	-4	98*	-4	-8
CC(=O)O/C(=C1\CC2C3CC=C4CC(OC(C)=O)CCC4(C)C3CCC2(C)C1=O)C(F)(F)F (configuration not stated)	19	61	18	15	14	63*
CCC(=NCc1ccco1)c1c(O)n(-c2ccc(C)cc2)c(=O)[nH]c1=O	-29	43	-1	-12	-21	-148
O=C1CN(O)C(c2ccccc2Cl)=c2cc(Br)ccc2=N1	1	-2	11	6	7	16
Cc1c(-c2cccc(Cl)c2)nc2ccccc2c1C(=O)N1CCC2(CC1)OCCO2	8	13	-12	-2	12	22
O=C1Nc2ccccc2/C1=C/c1cnc[nH]1	2	-5	-1	8	17	-11
CCOC(=O)[C@]12Cc3cc(C)ccc3[C@H]1N(C)C(=O)c1cc(OC)ccc12	31	.	.	27	.	.
CCCN1CCC2(CC1)NC(CO)(CO)CO2	.	-8	-4	82*	4	9
COC1C(OC(=O)c2ccc(C)[nH]2)C(O)C(Oc2ccc3c(O)c(NC(=O)c4ccc(O)c(CC=C(C)C)c4)c(=O)oc3c2Cl)OC1(C)C (configuration not stated)	55*	23	-4	10	13	19
COc1ccc(-n2nnnc2C(c2cccs2)N2CCC(n3c(=O)[nH]c4ccccc43)CC2)cc1 (configuration not stated)	31	30	.	31	.	71*
COc1ccc2[nH]c(C)c(CCNCc3cc(OC)c(OC)c(OC)c3)c2c1	5	44	-1	-10	10	4
